Inconclusive results are not listed. Calls of active or inactive are those of the source. Rule for the calls: active = hit-call score of the fitted dose curve at least 0.9, where 1 is the maximum; inconclusive = response in the unintended direction; inactive = score below 0.9.

One may read the AC50 as the concentration giving half of the maximal activity seen.

Serine/threonine-protein phosphatase PP1-alpha catalytic subunit (Homo sapiens), sequence (P62136 whole entry, looked up): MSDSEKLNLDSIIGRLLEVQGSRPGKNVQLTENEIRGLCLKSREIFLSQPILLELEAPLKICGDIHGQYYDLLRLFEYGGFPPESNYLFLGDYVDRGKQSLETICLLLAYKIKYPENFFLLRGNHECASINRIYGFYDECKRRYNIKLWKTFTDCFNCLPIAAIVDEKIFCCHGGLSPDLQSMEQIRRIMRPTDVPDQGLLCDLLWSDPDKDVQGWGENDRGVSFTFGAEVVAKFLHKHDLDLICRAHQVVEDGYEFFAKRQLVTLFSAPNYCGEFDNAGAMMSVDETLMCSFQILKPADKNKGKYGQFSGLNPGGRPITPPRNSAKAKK
human Protein Tyrosine Phosphatase Receptor Type M (PTPRM), PTPRM (gene 5797), sequence (P28827 whole entry, looked up): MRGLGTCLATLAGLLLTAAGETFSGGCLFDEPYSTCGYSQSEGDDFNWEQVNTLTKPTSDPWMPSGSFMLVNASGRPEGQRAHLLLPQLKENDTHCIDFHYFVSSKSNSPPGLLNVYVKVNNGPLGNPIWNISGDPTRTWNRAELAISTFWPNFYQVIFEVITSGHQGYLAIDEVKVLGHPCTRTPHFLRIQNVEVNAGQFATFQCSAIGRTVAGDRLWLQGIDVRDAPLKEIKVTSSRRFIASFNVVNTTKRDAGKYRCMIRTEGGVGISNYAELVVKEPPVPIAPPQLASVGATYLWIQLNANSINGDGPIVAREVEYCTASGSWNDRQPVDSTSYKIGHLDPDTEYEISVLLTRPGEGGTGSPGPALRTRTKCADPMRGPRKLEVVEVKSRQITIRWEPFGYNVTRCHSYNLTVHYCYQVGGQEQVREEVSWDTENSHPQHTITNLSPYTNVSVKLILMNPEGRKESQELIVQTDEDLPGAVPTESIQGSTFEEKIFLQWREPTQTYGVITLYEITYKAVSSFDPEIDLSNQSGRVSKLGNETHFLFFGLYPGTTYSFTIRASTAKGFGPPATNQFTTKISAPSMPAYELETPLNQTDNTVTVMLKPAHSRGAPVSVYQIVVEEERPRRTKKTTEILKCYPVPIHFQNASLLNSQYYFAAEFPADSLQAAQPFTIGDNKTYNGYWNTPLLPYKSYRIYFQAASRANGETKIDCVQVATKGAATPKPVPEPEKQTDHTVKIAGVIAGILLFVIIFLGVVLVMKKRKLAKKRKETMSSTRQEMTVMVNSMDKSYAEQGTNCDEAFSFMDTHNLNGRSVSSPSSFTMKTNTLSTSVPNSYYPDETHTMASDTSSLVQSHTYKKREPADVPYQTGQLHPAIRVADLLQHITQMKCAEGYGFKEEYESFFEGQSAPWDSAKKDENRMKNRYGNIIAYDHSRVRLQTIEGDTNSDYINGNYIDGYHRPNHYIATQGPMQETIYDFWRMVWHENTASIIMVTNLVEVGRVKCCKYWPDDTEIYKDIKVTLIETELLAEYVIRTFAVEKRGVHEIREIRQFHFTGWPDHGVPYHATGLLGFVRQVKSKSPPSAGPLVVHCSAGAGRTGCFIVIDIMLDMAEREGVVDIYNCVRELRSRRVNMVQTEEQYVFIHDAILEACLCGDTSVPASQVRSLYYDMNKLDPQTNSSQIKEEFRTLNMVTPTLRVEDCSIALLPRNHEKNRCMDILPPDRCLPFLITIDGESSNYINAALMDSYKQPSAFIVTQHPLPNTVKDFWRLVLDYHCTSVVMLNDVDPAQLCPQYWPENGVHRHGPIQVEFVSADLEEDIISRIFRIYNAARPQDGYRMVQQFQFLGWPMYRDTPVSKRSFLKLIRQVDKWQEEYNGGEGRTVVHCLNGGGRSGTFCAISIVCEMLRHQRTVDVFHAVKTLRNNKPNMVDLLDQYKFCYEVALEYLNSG
human Phosphodiesterase 10 (PDE10), PDE10A (gene 10846), sequence (Q9Y233 whole entry, looked up): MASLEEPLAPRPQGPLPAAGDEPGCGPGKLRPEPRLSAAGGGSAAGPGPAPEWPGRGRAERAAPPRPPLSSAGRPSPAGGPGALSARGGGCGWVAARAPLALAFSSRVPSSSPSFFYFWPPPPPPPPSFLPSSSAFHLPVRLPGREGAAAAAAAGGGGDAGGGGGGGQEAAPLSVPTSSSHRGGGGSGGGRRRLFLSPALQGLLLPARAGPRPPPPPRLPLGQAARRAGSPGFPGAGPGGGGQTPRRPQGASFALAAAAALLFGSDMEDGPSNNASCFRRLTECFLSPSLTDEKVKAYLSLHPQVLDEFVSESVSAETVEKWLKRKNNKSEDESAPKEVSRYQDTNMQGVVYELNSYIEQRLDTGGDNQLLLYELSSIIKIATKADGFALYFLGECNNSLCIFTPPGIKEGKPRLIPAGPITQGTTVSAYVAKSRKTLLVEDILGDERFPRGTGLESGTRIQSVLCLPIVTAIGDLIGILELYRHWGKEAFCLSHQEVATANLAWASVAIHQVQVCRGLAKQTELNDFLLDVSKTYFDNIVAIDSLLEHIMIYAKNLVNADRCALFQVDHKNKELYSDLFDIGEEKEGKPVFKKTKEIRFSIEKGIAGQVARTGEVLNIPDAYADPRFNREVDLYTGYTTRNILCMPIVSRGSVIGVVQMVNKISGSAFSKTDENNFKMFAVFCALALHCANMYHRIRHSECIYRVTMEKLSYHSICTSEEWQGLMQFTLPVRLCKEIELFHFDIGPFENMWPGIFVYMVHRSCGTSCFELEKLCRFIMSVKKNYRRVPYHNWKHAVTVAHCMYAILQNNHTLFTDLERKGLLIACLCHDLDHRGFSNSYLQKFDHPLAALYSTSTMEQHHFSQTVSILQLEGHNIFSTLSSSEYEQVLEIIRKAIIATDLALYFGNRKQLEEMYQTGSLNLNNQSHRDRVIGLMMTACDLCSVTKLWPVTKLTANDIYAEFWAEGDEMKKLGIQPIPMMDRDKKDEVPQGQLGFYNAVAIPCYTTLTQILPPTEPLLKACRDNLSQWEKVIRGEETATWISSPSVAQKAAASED
human Rho Associated Coiled-coil Containing Protein Kinase 1 (ROCK1), ROCK1 (gene 6093), sequence (Q13464 whole entry, looked up): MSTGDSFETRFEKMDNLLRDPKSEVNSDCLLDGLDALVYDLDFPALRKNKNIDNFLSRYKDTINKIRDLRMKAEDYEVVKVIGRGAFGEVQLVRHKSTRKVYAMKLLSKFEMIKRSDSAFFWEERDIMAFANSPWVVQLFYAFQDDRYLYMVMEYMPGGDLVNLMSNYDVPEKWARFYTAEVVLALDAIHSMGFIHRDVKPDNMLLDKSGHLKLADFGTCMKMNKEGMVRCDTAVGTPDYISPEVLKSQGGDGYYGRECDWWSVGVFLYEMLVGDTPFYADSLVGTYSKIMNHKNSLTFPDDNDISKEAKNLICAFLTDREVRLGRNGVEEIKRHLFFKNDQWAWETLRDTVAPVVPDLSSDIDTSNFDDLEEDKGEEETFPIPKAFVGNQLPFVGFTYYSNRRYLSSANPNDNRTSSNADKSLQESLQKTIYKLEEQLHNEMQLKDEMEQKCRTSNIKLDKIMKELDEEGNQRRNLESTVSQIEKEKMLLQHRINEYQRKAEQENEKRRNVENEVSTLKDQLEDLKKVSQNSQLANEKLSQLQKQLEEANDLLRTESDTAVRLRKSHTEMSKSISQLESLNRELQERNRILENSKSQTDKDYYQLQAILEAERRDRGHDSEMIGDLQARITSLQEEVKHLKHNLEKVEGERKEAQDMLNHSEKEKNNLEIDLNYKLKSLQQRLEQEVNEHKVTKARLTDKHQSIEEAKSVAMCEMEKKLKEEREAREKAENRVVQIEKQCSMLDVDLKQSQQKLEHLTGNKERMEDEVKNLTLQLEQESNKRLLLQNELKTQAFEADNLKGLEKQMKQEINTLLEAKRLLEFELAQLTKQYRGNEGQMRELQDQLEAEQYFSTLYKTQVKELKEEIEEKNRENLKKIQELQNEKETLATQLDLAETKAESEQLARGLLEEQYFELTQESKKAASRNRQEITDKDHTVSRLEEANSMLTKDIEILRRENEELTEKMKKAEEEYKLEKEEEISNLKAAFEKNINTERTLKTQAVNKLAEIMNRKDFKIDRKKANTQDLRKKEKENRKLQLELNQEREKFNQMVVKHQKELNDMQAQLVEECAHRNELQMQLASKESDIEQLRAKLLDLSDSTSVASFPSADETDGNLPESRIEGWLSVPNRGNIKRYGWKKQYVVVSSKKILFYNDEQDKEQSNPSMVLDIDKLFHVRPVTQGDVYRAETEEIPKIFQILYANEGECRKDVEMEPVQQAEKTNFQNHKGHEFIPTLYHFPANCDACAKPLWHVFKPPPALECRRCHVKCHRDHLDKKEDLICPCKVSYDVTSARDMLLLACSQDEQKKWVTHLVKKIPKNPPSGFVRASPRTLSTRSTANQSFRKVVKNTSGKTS

The first experiment has as its target human Phosphodiesterase 10 (PDE10), PDE10A (gene 10846) (UniProt Q9Y233). Description: NVS_ENZ_hPDE10: NovaScreen (NVS) Enzymatic Assay for human Phosphodiesterase 10 (PDE10) (AID 2283195). The method, boiled down: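 PDE10A, cell-free; 1 h incubation; fluorescence intensity + electrophoretic mobility shift separating substrate/product; DMSO = baseline; 25 uM duplicate primary, CRC up to 50 uM.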
As to `O=C(O)CC(O)C(=O)O` (stereo unspecified), the compound was called inactive.
On to `O=C(O)c1cc(N=Nc2ccc(S(=O)(=O)Nc3ccccn3)cc2)ccc1O`, for which the AC50 is 5.28 µM (active).
In the case of `O=C(O)c1cccc(Oc2ccccc2)c1`, the compound was called inactive.

The target in a further experiment is human Phosphoinositide 3-kinase alpha (PI3Ka), PIK3CA (gene 5290) (UniProt P42336). Description: NVS_ENZ_hPI3Ka: NovaScreen (NVS) Enzymatic Assay for human Phosphoinositide 3-kinase alpha (PI3Ka) (AID 2283196). The essentials: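 Fluorescence/mobility-shift readout of substrate conversion by recombinant enzyme, 1 h post-dosing. Primary screen in duplicate at 25 uM; actives (e.g. ≥30% inhibition) retested in singleton concentration-response, top concentration 50 uM.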
Regarding `CC[C@H](C)C(=O)O[C@H]1C[C@@H](C)C=C2C=C[C@H](C)[C@H](CC[C@@H]3C[C@@H](O)CC(=O)O3)[C@H]21`, the call was inactive.
The same measure, in the same setting: in the case of `Cc1ccc(N)cc1O` it was “inactive”.
Take `COc1ccc2sc(C(=O)Nc3nnn[nH]3)c(OC(C)C)c2c1`: the AC50 is 0.192 µM (active).
Still for that read-out and setting: to `CC(C)c1cccc(C(C)C)c1N1C(=O)c2ccc(O)cc2C1=O` belongs 0.533 µM (active).
For `O=C(O)c1cc(N=Nc2ccc(S(=O)(=O)Nc3ccccn3)cc2)ccc1O`, the call was inactive.
Same read-out and setting: in the case of `O=C(O)c1cccc(Oc2ccccc2)c1` it was “inactive”.

Another experiment has as its target Serine/threonine-protein phosphatase PP1-alpha catalytic subunit (Homo sapiens) (UniProt P62136). Kind of experiment: NVS_ENZ_hPPP1CA: NovaScreen (NVS) Enzymatic Assay for human Protein Phosphatase 1 Aatalytic subunit Alpha (PPP1CA) (AID 2283200). The method, boiled down:
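Recombinant enzyme activity read by fluorescence with electrophoretic mobility shift separating substrate from product, 1.33 h after dosing; loss of signal vs DMSO baseline. Primary screen in duplicate at 25 uM; actives retested in concentration-response up to 50 uM.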
Take `Cc1ccc(N)cc1O`: the compound was classed as inactive.
On the same count and under the same terms, in the case of `COCCOCCOCCOC` it was “inactive”; in that of `O=C(O)c1cccc(Oc2ccccc2)c1`, “inactive”.

The target of a further experiment is human Protein Tyrosine Phosphatase Non-receptor Type 1 (PTPN1), PTPN1 (gene 5770) (UniProt P18031). Kind of experiment: NVS_ENZ_hPTPN1: NovaScreen (NVS) Enzymatic Assay for human Protein Tyrosine Phosphatase Non-receptor Type 1 (PTPN1) (AID 2283201). The essentials: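 Cell-free fluorogenic-substrate activity assay on recombinant enzyme, read 1.33 h after dosing by fluorescence and electrophoretic mobility shift; loss of signal vs DMSO baseline. Primary screen in duplicate at 25 uM, hits then run in concentration-response up to 50 uM.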
As to `Cc1ccc(N)cc1O`, the call was inactive.
On the same count and under the same terms, to `CC(C)c1cccc(C(C)C)c1N1C(=O)c2ccc(O)cc2C1=O` belongs “inactive”.
Still for that read-out and setting: to `CN(C)c1ccc(N=NS(=O)(=O)O)cc1` belongs “inactive”.

The next experiment concerns the target Tyrosine-protein phosphatase non-receptor type 11 (Homo sapiens) (UniProt Q06124). Description: NVS_ENZ_hPTPN11: NovaScreen (NVS) Enzymatic Assay for human Protein Tyrosine Phosphatase Non-receptor Type 11 (PTPN11) (AID 2283202). The essentials: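 Recombinant human PTPN11 activity on a fluorescent substrate, with substrate/product separated by electrophoretic mobility shift; read 0.5 h after dosing, loss of signal vs DMSO. Duplicate 25 uM screen, then concentration-response up to 50 uM.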
In the case of `CC[C@H](C)C(=O)O[C@H]1C[C@@H](C)C=C2C=C[C@H](C)[C@H](CC[C@@H]3C[C@@H](O)CC(=O)O3)[C@H]21`, the call was inactive.
Same read-out and setting: to `O=C(O)c1cc(N=Nc2ccc(S(=O)(=O)Nc3ccccn3)cc2)ccc1O` belongs “inactive”; to `O=C(O)c1cccc(Oc2ccccc2)c1`, “inactive”.

For a further experiment, the target named is Tyrosine-protein phosphatase non-receptor type 12 (Homo sapiens) (UniProt Q05209). Kind of experiment: NVS_ENZ_hPTPN12: NovaScreen (NVS) Enzymatic Assay for human Protein Tyrosine Phosphatase Non-receptor Type 12 (PTPN12) (AID 2283204). The method, boiled down: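 Single-concentration duplicates (25 uM) preceded singleton concentration-response up to 50 uM for chemicals passing threshold. Cell-free recombinant PTPN12 activity was read 1.33 h after dosing via fluorescence after mobility-shift separation; loss of signal versus DMSO.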
Tyrosine-protein phosphatase non-receptor type 12 (Homo sapiens), sequence (Q05209 whole entry, looked up): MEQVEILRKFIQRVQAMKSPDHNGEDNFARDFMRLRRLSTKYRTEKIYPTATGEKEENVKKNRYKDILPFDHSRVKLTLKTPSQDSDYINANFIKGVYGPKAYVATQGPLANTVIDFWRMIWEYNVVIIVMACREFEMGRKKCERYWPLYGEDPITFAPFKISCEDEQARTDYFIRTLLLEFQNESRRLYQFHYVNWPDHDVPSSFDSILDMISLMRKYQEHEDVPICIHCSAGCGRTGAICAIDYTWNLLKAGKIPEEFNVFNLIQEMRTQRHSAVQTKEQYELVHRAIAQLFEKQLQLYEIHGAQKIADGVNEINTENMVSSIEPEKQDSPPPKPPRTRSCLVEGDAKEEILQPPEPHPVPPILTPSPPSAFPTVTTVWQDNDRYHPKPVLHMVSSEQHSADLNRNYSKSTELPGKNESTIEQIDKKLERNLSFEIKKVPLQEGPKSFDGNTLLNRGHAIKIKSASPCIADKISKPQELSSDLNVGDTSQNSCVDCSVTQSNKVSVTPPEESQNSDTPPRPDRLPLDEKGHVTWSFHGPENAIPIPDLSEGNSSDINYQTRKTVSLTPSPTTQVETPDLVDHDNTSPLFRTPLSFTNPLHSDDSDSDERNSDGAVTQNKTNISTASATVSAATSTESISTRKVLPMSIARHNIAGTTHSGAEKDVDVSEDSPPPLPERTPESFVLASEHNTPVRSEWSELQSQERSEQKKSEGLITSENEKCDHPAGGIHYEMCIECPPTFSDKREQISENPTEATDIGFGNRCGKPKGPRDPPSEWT
Turning to `Cc1ccc(N)cc1O`, the compound was classed as inactive.
The same measure, in the same setting: to `CC(C)c1cccc(C(C)C)c1N1C(=O)c2ccc(O)cc2C1=O` belongs “inactive”.
Still for that read-out and setting: in the case of `O=C(O)c1cc(N=Nc2ccc(S(=O)(=O)Nc3ccccn3)cc2)ccc1O` it was “inactive”.
Turning to `CN(C)c1ccc(N=NS(=O)(=O)O)cc1`, the concentration at half-maximal activity (AC50) was 12.5 µM (active).
`O=C(O)c1cccc(Oc2ccccc2)c1`: the compound was classed as inactive.

The target of a further experiment is Tyrosine-protein phosphatase non-receptor type 13 (Homo sapiens) (UniProt Q12923). Description: NVS_ENZ_hPTPN13: NovaScreen (NVS) Enzymatic Assay for human Protein Tyrosine Phosphatase Non-receptor Type 13 (PTPN13) (AID 2283205). The method, boiled down:
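Cell-free assay of recombinant human PTPN13 with a fluorescent substrate, product separated by electrophoretic mobility shift and read 0.5 h after dosing. Primary screen at 25 uM in duplicate, then concentration-response up to 50 uM. Loss of signal fitted against DMSO.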
In the case of `Cc1ccc(N)cc1O`, the compound was classed as inactive.
The same measure, in the same setting: in the case of `CNS(=O)(=O)c1cc(C(=O)N2CCC(CCN3C4CCC3CC(n3c(C)nc5ccccc53)C4)(c3cccc(F)c3)CC2)c(Cl)cc1F` (stereo unspecified) it was “inactive”; in that of `O=C(O)c1cc(N=Nc2ccc(S(=O)(=O)Nc3ccccn3)cc2)ccc1O`, “inactive”.
In the case of `CN(C)c1ccc(N=NS(=O)(=O)O)cc1`, the AC50 was 16.4 µM (active).
Turning to `O=C(O)c1cccc(Oc2ccccc2)c1`, the AC50 was 0.119 µM (active).

Another experiment concerns the target Tyrosine-protein phosphatase non-receptor type 14 (Homo sapiens) (UniProt Q15678). Kind of experiment: NVS_ENZ_hPTPN14: NovaScreen (NVS) Enzymatic Assay for human Protein Tyrosine Phosphatase Non-receptor Type 14 (PTPN14) (AID 2283206). The essentials:
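Cell-free recombinant human PTPN14 with fluorescent substrate, read 0.5 h after dosing by fluorescence and electrophoretic mobility shift separating substrate from product. Primary screen at 25 uM in duplicate; hits run to 50 uM maximum; loss of signal versus DMSO.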
For the compound `Cc1ccc(N)cc1O`, the outcome was inactive.
Still for that read-out and setting: to `CC(C)c1cccc(C(C)C)c1N1C(=O)c2ccc(O)cc2C1=O` belongs “inactive”; to `O=C(O)c1cc(N=Nc2ccc(S(=O)(=O)Nc3ccccn3)cc2)ccc1O`, “inactive”.

The next experiment deals with human Protein Tyrosine Phosphatase Non-receptor Type 4 (PTPN4), PTPN4 (gene 5775) (UniProt P29074). Kind of experiment: NVS_ENZ_hPTPN4: NovaScreen (NVS) Enzymatic Assay for human Protein Tyrosine Phosphatase Non-receptor Type 4 (PTPN4) (AID 2283208). The essentials:
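Cell-free assay of PTPN4 expressed in Sf9 cells, using a fluorescent substrate with product separated by mobility shift; read 1.33 h after dosing. Single-point screen at 25 uM, then concentration-response up to 50 uM. Loss of signal relative to DMSO.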
In the case of `Cc1ccc(N)cc1O`, the compound was called inactive.
As for `O=C(O)CC(O)C(=O)O` (stereo unspecified), the concentration at half-maximal activity (AC50) is 39.2 µM (active).
On to `O=C(O)c1cc(N=Nc2ccc(S(=O)(=O)Nc3ccccn3)cc2)ccc1O`, for which the compound was called inactive.
On the same count and under the same terms, to `O=C(O)c1cccc(Oc2ccccc2)c1` belongs “inactive”.

In the next experiment the target is human Protein Tyrosine Phosphatase Non-receptor Type 9 (PTPN9), PTPN9 (gene 5780) (UniProt P43378). Kind of experiment: NVS_ENZ_hPTPN9: NovaScreen (NVS) Enzymatic Assay for human Protein Tyrosine Phosphatase Non-receptor Type 9 (PTPN9) (AID 2283209). The essentials:
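Sf9-expressed enzyme in a cell-free assay, fluorescence read 1.33 h after dosing with mobility-shift separation of substrate and product. Tested at 25 uM in duplicate, then up to 50 uM; signal loss versus DMSO.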
`CC[C@H](C)C(=O)O[C@H]1C[C@@H](C)C=C2C=C[C@H](C)[C@H](CC[C@@H]3C[C@@H](O)CC(=O)O3)[C@H]21`: the compound was classed as inactive.
Same read-out and setting: in the case of `Cc1ccc(N)cc1O` it was “inactive”.
For `CCCCC(CC)COC(=O)c1ccc(C(=O)OCC(CC)CCCC)cc1` (stereo unspecified), the outcome was inactive.
The same measure, in the same setting: in the case of `CN(C)c1ccc(Cc2ccc(N(C)C)cc2)cc1` it was “inactive”; in that of `O=C(O)c1cc(N=Nc2ccc(S(=O)(=O)Nc3ccccn3)cc2)ccc1O`, “inactive”; in that of `CN(C)c1ccc(N=NS(=O)(=O)O)cc1`, “inactive”.
On the same count and under the same terms, in the case of `O=C(O)c1cccc(Oc2ccccc2)c1` it was “inactive”.

The target in another experiment is human Protein Tyrosine Phosphatase Receptor Type B (PTPRB), PTPRB (gene 5787) (UniProt P23467). Description: NVS_ENZ_hPTPRB: NovaScreen (NVS) Enzymatic Assay for human Protein Tyrosine Phosphatase Receptor Type B (PTPRB) (AID 2283211). The essentials:
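Recombinant human PTPRB with a fluorescent substrate, product separated by electrophoretic mobility shift; read 1 h after dosing. Primary screen in duplicate at 25 uM; actives then retested in concentration series; loss of signal versus DMSO.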
Take `Cc1ccc(N)cc1O`: the call was inactive.
Same read-out and setting: to `CC(C)c1cccc(C(C)C)c1N1C(=O)c2ccc(O)cc2C1=O` belongs “inactive”.
Still for that read-out and setting: to `CN(C)c1ccc(N=NS(=O)(=O)O)cc1` belongs “inactive”; to `O=C(O)c1cccc(Oc2ccccc2)c1`, “inactive”.

A further experiment deals with human Protein Tyrosine Phosphatase Receptor Type F (PTPRF), PTPRF (gene 5792) (UniProt P10586). Description: NVS_ENZ_hPTPRF: NovaScreen (NVS) Enzymatic Assay for human Protein Tyrosine Phosphatase Receptor Type F (PTPRF) (AID 2283213). The method, boiled down: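 Cell-free fluorescence enzyme assay with recombinant protein and substrate; product separated by electrophoretic mobility shift. Read 1 h after dosing, single 25 uM duplicate screen, then concentration-response up to 50 uM; loss of signal vs DMSO.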
Take `Cc1ccc(N)cc1O`: the result was inactive.
On the same count and under the same terms, to `O=C(O)c1cc(N=Nc2ccc(S(=O)(=O)Nc3ccccn3)cc2)ccc1O` belongs “inactive”; to `CN(C)c1ccc(N=NS(=O)(=O)O)cc1`, “inactive”; to `O=C(O)c1cccc(Oc2ccccc2)c1`, “inactive”.

The target of a further experiment is human Rho Associated Coiled-coil Containing Protein Kinase 1 (ROCK1), ROCK1 (gene 6093) (UniProt Q13464). Kind of experiment: NVS_ENZ_hROCK1: NovaScreen (NVS) Enzymatic Assay for human Rho Associated Coiled-coil Containing Protein Kinase 1 (ROCK1) (AID 2283214). The essentials:
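Cell-free recombinant human ROCK1 activity assay; fluorescent substrate and product separated by electrophoretic mobility shift, read 1 h after dosing. Screened in duplicate at 25 uM; loss of signal versus DMSO baseline scored as inhibition.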
On to `COc1ccc2sc(C(=O)Nc3nnn[nH]3)c(OC(C)C)c2c1`, for which the concentration at half-maximal activity (AC50) was 7.67 µM (active).
Regarding `O=C(O)CCN(C1(C(=O)NO)CCCC1)S(=O)(=O)c1ccc(Oc2ccc(F)cc2)cc1`, the call was inactive.
Regarding `COCCOCCOCCOC`, the result was inactive.

For a further experiment, the target named is human Protein Tyrosine Phosphatase Receptor Type M (PTPRM), PTPRM (gene 5797) (UniProt P28827). Description: NVS_ENZ_hPTPRM: NovaScreen (NVS) Enzymatic Assay for human Protein Tyrosine Phosphatase Receptor Type M (PTPRM) (AID 2283215). The method, boiled down:
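Cell-free recombinant PTPRM with fluorogenic substrate; product separated from substrate by electrophoretic mobility shift and read by fluorescence, 1.33 h after dosing. Primary screen single concentration (25 uM) in duplicate; actives retested in concentration series; loss of signal versus DMSO.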
With `O=C(O)c1cc(N=Nc2ccc(S(=O)(=O)Nc3ccccn3)cc2)ccc1O`, the outcome was inactive.
The same measure, in the same setting: in the case of `CN(C)c1ccc(N=NS(=O)(=O)O)cc1` it was “inactive”; in that of `O=C(O)c1cccc(Oc2ccccc2)c1`, “inactive”.

The record behind these values is PubChem BioAssay (EPA / NIEHS).
